Experimental data published in PubChem BioAssay (EPA / NIEHS).
Activity calls are given as the source filed them. How the source made its calls: active means hit-call score of the fitted dose curve at least 0.9, where 1 is the maximum; inactive means score below 0.9.

Legend:
Details in all cases: mRNA level, 48 h; actives raise or lower the signal
[1] = read-out: BCL2L11 (gene 10018); assay: LTEA_HepaRG_BCL2L11: Life Technologies and Expression Analysis (LTEA) Assay for Bcl-2 (BCL2L11) gene using HepaRG (AID 2283473)
Procedure, shortened: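 Read-out is BCL2L11 transcript level by qRT-PCR, normalized to three housekeeping genes and fitted bidirectionally against 0.5% DMSO vehicle. HepaRG cells received chemicals for 48 h in serum-free induction medium, 100 uM down in half-log dilutions.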

[2] = read-out: Apolipoprotein A-V (APOA5) gene, APOA5 (gene 116519); assay: LTEA_HepaRG_APOA5: Life Technologies and Expression Analysis (LTEA) Assay for Apolipoprotein A-V (APOA5) gene using HepaRG (AID 2283474)
Procedure, shortened: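 Readout is APOA5 transcript level by qRT-PCR on Fluidigm dynamic arrays, normalized to three housekeeping genes. HepaRG cultures received chemicals for 48 h at up to 100 uM (half-log steps, 0.5% DMSO), with gain or loss scored relative to DMSO.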

[3] = read-out: Apoptosis regulator Bcl-2 (Homo sapiens) (UniProt P10415); assay: LTEA_HepaRG_BCL2: Life Technologies and Expression Analysis (LTEA) Assay for Bcl-2 gene using HepaRG (AID 2283475)
Procedure, shortened: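 Each chemical was tested in duplicate on HepaRG cultures held in serum-free induction medium for 48 h, highest concentration 100 uM with half-log dilutions. Transcript levels came from multiplexed qRT-PCR, normalised to housekeeping genes; activity was scored in either direction relative to DMSO.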

[4] = read-out: Bcl-2 (BID) gene, BID (gene 637); assay: LTEA_HepaRG_BID: Life Technologies and Expression Analysis (LTEA) Assay for Bcl-2 (BID) gene using HepaRG (AID 2283476)
Procedure, shortened: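 Assay used HepaRG hepatic cells treated 48 h in serum-free medium with half-log dilutions from 100 uM. Endpoint: BID mRNA, qRT-PCR, normalized to ACTB/GAPDH/POLR2A.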

[5] = read-out: Caspase-3 (Homo sapiens) (UniProt P42574); assay: LTEA_HepaRG_CASP3: Life Technologies and Expression Analysis (LTEA) Assay for cysteine-aspartic acid protease (CASP3) using HepaRG (AID 2283477)
Procedure, shortened: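 Read-out is CASP3 mRNA level by TaqMan qRT-PCR in human HepaRG cells after 48 h chemical exposure. Eight half-log concentrations topping at 100 uM were tested in 0.5% DMSO; gain or loss was fitted relative to DMSO.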

[6] = read-out: cysteine-aspartic acid protease (CASP8), CASP8 (gene 841); assay: LTEA_HepaRG_CASP8: Life Technologies and Expression Analysis (LTEA) Assay for cysteine-aspartic acid protease (CASP8) using HepaRG (AID 2283480)
Procedure, shortened: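 qRT-PCR readout of CASP8 mRNA, normalized to three housekeeping genes, after 48 h chemical exposure of HepaRG cells; 8-point half-log series, top 100 uM, 0.5% DMSO vehicle. Bidirectional curve fitting against DMSO baseline.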

[7] = read-out: DNA damage-inducible transcript 3 (DDIT3), DDIT3 (gene 1649); assay: LTEA_HepaRG_DDIT3: Life Technologies and Expression Analysis (LTEA) Assay for DNA damage-inducible transcript 3 (DDIT3) using HepaRG (AID 2283488)
Procedure, shortened: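 Eight-point concentration-response (100 uM highest, half-log dilutions) in HepaRG, 48 h, duplicate wells. Endpoint: qRT-PCR mRNA, normalized (ACTB, GAPDH, POLR2A), bidirectional fitting with DMSO as baseline.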

[8] = read-out: Pro-epidermal growth factor (Homo sapiens) (UniProt P01133); assay: LTEA_HepaRG_EGF: Life Technologies and Expression Analysis (LTEA) Assay for Epidermal growth factor (EGF) using HepaRG (AID 2283489)
Procedure, shortened: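 HepaRG, 48 h dosing, 100 uM top, half-log x8, 0.5% DMSO. Readout: TaqMan qRT-PCR (Fluidigm array), housekeeping-normalized. Gain or loss of signal fit vs DMSO.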

[9] = read-out: Ezrin (EZR), EZR (gene 7430); assay: LTEA_HepaRG_EZR: Life Technologies and Expression Analysis (LTEA) Assay for Ezrin (EZR) using HepaRG (AID 2283491)
Procedure, shortened: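 Differentiated human HepaRG cells, 48 h after plating, were exposed in serum-free induction medium for 48 hours to eight half-log concentrations up to 100 uM in 0.5% DMSO. EZR mRNA was measured by TaqMan qRT-PCR, normalized to ACTB, GAPDH and POLR2A, and fitted bidirectionally against DMSO.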

[10] = read-out: Cytochrome P450 (CYP24A1), CYP24A1 (gene 1591); assay: LTEA_HepaRG_CYP24A1: Life Technologies and Expression Analysis (LTEA) Assay for Cytochrome P450 (CYP24A1) using HepaRG (AID 2283478)
Procedure, shortened: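 HepaRG, 48 h chemical exposure, 8-pt half-log CRC from 100 uM, 0.5% DMSO vehicle, duplicates. Endpoint: CYP24A1 mRNA by Fluidigm TaqMan qRT-PCR, normalized ACTB/GAPDH/POLR2A; gain/loss fit vs DMSO.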

[11] = read-out: Cytochrome P450 (CYP2B6), CYP2B6 (gene 1555); assay: LTEA_HepaRG_CYP2B6: Life Technologies and Expression Analysis (LTEA) Assay for Cytochrome P450 (CYP2B6) using HepaRG (AID 2283481)
Procedure, shortened: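 HepaRG cells plated 48 h, switched to serum-free induction medium, then dosed 48 h (8 points, half-log from 100 uM, 0.5% DMSO). RNA isolated; CYP2B6 expression measured by qRT-PCR; gain or loss fitted relative to DMSO.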

[12] = read-out: CYP2C8 (gene 1558); assay: LTEA_HepaRG_CYP2C8: Life Technologies and Expression Analysis (LTEA) Assay for CYP2C8 using HepaRG (AID 2283483)
Procedure, shortened: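 HepaRG (human liver line), 48 h chemical exposure, 8-pt half-log series from 100 uM, 0.5% DMSO vehicle. Readout: CYP2C8 transcript by qRT-PCR, housekeeping-normalized. Bidirectional fit vs DMSO baseline.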

[13] = read-out: CYP2C9 (gene 1559); assay: LTEA_HepaRG_CYP2C9: Life Technologies and Expression Analysis (LTEA) Assay for CYP2C9 using HepaRG (AID 2283484)
Procedure, shortened: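 HepaRG, 48 h dosing, 8-pt half-log series, top 100 uM, 0.5% DMSO vehicle. Read-out: CYP2C9 transcript by TaqMan qRT-PCR, housekeeping-normalized (ACTB/GAPDH/POLR2A). Gain or loss fitted vs DMSO baseline.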

[14] = read-out: CYP2E1 (gene 1571); assay: LTEA_HepaRG_CYP2E1: Life Technologies and Expression Analysis (LTEA) Assay for CYP2E1 using HepaRG (AID 2283485)
Procedure, shortened: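 Assay uses 48 h exposure of HepaRG hepatic cells, eight concentrations to 100 uM. Expression of CYP2E1 is quantified by TaqMan qRT-PCR with ACTB, GAPDH and POLR2A normalization; curves fitted in both directions relative to vehicle.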

[15] = read-out: CYP4A11 (gene 1579); assay: LTEA_HepaRG_CYP4A11: Life Technologies and Expression Analysis (LTEA) Assay for CYP4A11 using HepaRG (AID 2283486)
Procedure, shortened: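 HepaRG, 48 h chem exposure, 8 conc (100 uM top, half-log), 0.5% DMSO vehicle; qRT-PCR readout, housekeeping-gene normalized; bidirectional curve fit vs DMSO baseline.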

[16] = read-out: Early growth response protein 1 (EGR1) transcription factor, EGR1 (gene 1958); assay: LTEA_HepaRG_EGR1: Life Technologies and Expression Analysis (LTEA) Assay for Early growth response protein 1 (EGR1) transcription factor using HepaRG (AID 2283490)
Procedure, shortened: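 HepaRG, 48 h exposure, 8-pt half-log series from 100 uM, 0.5% DMSO vehicle; EGR1 transcript by TaqMan qRT-PCR (Fluidigm array), housekeeping-normalized; bidirectional fit relative to DMSO baseline.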

[17] = read-out: Cytochrome P450 2C19 (Homo sapiens) (UniProt P33261); assay: LTEA_HepaRG_CYP2C19: Life Technologies and Expression Analysis (LTEA) Assay for CYP2C19 using HepaRG (AID 2283482)
Procedure, shortened: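 Transcript levels of CYP2C19 were quantified by qRT-PCR after HepaRG cells were treated for 48 hours with test chemicals up to 100 uM (eight half-log concentrations, 0.5% DMSO vehicle). Gain or loss of signal was fitted relative to DMSO.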

[18] = read-out: Cytochrome P450 3A4 (Homo sapiens) (UniProt P08684); assay: LTEA_HepaRG_CYP3A4: Life Technologies and Expression Analysis (LTEA) Assay for CYP3A4 using HepaRG (AID 2283487)
Procedure, shortened: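 Differentiated HepaRG cells in serum-free induction medium exposed in duplicate for 48 h to 8 half-log concentrations up to 100 uM in 0.5% DMSO. CYP3A4 mRNA measured by qRT-PCR normalized to ACTB, GAPDH and POLR2A; bidirectional fit versus DMSO.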

[19] = read-out: Cytochrome P450 3A7 (Homo sapiens) (UniProt P24462); assay: LTEA_HepaRG_CYP3A7: Life Technologies and Expression Analysis (LTEA) Assay for CYP3A7 using HepaRG (AID 2283492)
Procedure, shortened: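 Human HepaRG liver cells, 48 h post-plating, switched to serum-free induction medium and exposed in duplicate for 48 h. Dosing: 100 uM top, half-log dilutions, 8 points, 0.5% DMSO vehicle. Read-out: CYP3A7 mRNA, gain or loss fitted against DMSO baseline.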

Measured: AC50

Caspase-3 (Homo sapiens), sequence (P42574 whole entry, looked up): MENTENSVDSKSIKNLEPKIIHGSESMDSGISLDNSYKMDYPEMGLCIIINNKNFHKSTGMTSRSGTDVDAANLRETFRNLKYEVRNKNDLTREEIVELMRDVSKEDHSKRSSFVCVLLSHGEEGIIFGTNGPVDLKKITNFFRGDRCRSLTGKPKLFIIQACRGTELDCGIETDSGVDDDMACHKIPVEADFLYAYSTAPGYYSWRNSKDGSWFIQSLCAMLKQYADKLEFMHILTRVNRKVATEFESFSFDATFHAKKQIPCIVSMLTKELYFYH
Apoptosis regulator Bcl-2 (Homo sapiens), sequence (P10415 whole entry, looked up): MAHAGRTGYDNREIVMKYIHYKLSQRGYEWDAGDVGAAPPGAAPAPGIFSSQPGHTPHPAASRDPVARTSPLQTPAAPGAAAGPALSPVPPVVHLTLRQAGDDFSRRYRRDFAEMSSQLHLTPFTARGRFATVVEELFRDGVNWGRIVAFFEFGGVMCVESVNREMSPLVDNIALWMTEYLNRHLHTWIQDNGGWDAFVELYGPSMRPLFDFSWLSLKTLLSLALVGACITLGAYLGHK
Cytochrome P450 3A7 (Homo sapiens), sequence (P24462 whole entry, looked up): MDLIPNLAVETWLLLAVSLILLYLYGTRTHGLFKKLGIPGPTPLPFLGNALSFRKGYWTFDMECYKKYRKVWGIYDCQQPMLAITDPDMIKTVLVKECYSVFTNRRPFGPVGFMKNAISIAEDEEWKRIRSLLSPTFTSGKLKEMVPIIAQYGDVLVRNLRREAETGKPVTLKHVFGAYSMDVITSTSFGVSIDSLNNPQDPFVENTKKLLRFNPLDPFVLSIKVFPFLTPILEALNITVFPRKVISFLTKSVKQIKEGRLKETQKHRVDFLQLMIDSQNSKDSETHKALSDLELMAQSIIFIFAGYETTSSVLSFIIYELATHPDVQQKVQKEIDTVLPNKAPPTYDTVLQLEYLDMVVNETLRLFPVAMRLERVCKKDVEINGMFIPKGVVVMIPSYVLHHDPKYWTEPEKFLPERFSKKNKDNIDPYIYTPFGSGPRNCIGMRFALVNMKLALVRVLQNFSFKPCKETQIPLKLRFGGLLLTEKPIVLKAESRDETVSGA
Cytochrome P450 3A4 (Homo sapiens), sequence (P08684 whole entry, looked up): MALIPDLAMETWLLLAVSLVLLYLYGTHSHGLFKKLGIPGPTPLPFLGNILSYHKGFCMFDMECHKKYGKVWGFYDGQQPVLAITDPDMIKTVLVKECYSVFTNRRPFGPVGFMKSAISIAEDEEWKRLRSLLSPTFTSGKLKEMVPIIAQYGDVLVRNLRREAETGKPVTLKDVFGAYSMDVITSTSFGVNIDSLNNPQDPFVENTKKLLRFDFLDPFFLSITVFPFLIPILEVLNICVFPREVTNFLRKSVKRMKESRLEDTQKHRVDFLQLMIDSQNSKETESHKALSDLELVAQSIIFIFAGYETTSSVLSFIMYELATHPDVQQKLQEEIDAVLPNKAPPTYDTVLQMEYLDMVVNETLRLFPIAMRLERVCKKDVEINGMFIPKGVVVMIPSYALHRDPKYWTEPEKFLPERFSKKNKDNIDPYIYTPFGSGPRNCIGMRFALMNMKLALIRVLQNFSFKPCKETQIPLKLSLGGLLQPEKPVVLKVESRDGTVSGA
Cytochrome P450 2C19 (Homo sapiens), sequence (P33261 whole entry, looked up): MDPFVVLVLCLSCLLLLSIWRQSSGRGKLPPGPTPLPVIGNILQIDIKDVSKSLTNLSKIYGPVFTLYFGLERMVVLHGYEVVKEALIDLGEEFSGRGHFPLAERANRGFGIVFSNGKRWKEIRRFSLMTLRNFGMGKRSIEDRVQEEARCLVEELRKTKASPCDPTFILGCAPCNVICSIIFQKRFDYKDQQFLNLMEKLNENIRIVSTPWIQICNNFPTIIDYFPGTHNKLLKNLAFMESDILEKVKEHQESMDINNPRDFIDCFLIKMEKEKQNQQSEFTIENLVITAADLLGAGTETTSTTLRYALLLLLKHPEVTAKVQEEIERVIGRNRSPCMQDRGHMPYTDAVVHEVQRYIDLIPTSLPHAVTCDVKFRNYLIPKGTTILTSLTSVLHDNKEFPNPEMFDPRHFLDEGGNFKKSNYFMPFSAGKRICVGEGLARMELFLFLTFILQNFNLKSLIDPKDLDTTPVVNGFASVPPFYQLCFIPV

Cc1ccc(S(=O)(=O)NC(=O)NN2CCCCCC2)cc1
inactive: [1] | [2] | [3] | [4] | [5] | [6] | [7] | [8] | [9]

COc1cc2c(c(OC)c1OC)-c1ccc(OC)c(=O)cc1[C@@H](NC(C)=O)CC2
active: [1] 237 nM | [2] 138 nM | [11] 98.6 nM | [12] 95.1 nM | [13] 77.7 nM | [14] 81.7 nM | [15] 80.4 nM
not listed: [17] | [18] | [19]
inactive: all other assays above

COCc1nnc(-c2ccc[n+]([O-])c2)n1-c1c(Cl)c(Cl)cc2[nH]c(=O)c(=O)[nH]c12
active: [11] 14600 nM
not listed: [16]
inactive: all other assays above

CCCCCCCC/C=C\CCCCCCCC(=O)OC[C@@H](O)[C@H]1OC[C@H](O)[C@H]1O
not listed: [17]
inactive: all other assays above
